Screening results deposited in PubChem BioAssay by Broad Institute.
CFTR F508del cor – F508del CFTR correction, initial screen, CFBE line, single point; CFBE cells, YFP halide quenching; stimulated with forskolin plus potentiator P3; % fluorescence drop versus neutral controls; activity (quench increase), % at 7.58 µM; hit rate 0.36% among 350,000;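 active = mean added fluorescence quench of at least 8% versus neutral control, with both replicates also reaching 8%; inconclusive = only one of the mean or replicate conditions met; inactive = mean below 8% and not both replicates reaching 8%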;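 note: cells transiently co-express mutant CFTR-F508del with the halide-sensitive YFP; corrector assay measuring rescue of mutant channel to the surface after 24 h compound exposure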
N-glyco inh – increase of ERlucT glycosylation luciferase signal, primary screen, N-linked glycosylation inhibitor project, D54 ERlucT cells, luminescence, set 2 | reporter increase, % at 12.5 µM | hit rate 0.23% among 360,000 | D54 ERlucT glycosylation luciferase reporter, 24 h; percent of 100 nM tunicamycin response;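 active = mean luciferase reporter signal, scaled so untreated is 0 and the glycosylation-blocking control 100, at or above a set limit in every replicate; inconclusive = mean reaches the limit but not every replicate does; inactive = mean below the limit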;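 note: luciferase carries N-glycosylation sites so blocking glycosylation raises the light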
PvdQ acylase – P. aeruginosa PvdQ acylase inhibitors, primary screen, biochemical, fluorescence, plate reader and imaging, single point; purified PvdQ acylase; inhibition, % at 10 µM; hit rate 0.063% among 340,000; in the data active = inhibition above about 30%, passing the limit was not always enough; inconclusive = no clear call, values can overlap the other calls
RAD52 inh – RAD52 DNA annealing inhibitors, primary screen, biochemical, FRET, single point, set 2; hit rate 0.46% among 360,000; recombinant RAD52 DNA annealing, FRET fluorescence; AID 651710, 2012; inhibition, % at 18.7 µM; DNA repair protein RAD52 homolog (Homo sapiens), P43351;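 active = every replicate showing at least 50% inhibition; inconclusive = mean inhibition at least 50% but not in every replicate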
RAD54 branch – inhibitors of human RAD54 branch migration, primary screen, biochemical, fluorescence, single point; DNA repair and recombination protein RAD54-like (Homo sapiens), Q92698; RAD54 Holliday junction branch migration, FAM/BHQ fluorescence; inhibition, % at 10.4 µM; hit rate 0.14% among 360,000; AID 602329, 2012;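 active = mean normalized replicate activity at least 40 and at least half of replicates scoring 40 or more; inconclusive = only one of the two criteria met; inactive = mean below 40 and under half of replicates reaching 40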;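 note: inhibitors cause a drop in the FAM fluorescence signal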
Target sequence (Q92698 whole entry, looked up): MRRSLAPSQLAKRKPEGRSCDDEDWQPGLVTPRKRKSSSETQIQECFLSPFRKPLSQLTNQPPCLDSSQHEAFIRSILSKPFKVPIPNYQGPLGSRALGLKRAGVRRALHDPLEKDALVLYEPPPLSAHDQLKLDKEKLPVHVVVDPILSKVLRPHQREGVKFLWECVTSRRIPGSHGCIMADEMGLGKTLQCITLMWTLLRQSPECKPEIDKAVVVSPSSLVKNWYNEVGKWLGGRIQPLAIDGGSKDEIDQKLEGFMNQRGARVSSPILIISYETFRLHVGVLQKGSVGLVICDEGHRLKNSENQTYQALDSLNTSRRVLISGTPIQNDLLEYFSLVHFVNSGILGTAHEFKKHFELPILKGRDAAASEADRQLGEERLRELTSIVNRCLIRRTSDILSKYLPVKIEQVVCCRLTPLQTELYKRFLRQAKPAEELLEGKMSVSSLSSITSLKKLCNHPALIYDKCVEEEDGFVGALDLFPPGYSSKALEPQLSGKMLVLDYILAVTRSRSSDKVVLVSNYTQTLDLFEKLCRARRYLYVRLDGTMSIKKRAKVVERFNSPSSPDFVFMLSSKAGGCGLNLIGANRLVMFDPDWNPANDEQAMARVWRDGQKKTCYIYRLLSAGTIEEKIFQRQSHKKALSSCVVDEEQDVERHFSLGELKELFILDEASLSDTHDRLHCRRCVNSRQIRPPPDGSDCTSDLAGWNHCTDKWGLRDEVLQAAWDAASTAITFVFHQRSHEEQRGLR
dFosB act-1 – activators of delta FosB homodimer, primary screen, biochemical, fluorescence polarization, TAMRA-CDK5 oligo, single point. purified delta FosB; percent of positive-control signal above neutral wells. activation, % at 25 µM. hit rate 0.99% among 340,000;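 active = mean activation above about 17%, with every replicate also reaching it, limit read from the data, passing the limit was not always enough; inconclusive = only one of the two conditions met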
dFosB act-2 – activators of mouse delta FosB DNA binding, confirmation, biochemical, fluorescence polarization, TAMRA-CDK5 oligo, cherry-picked samples | activation, % at 24.9 µM | purified delta FosB; normalised: neutral wells 0, positive control 100 | 2,400 tested, under 10 active | AID 588690, 2011 | shares compounds with dFosB act-1;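 active = highest replicate activation at or above 34% and every replicate reaching that threshold; inconclusive = meets only one of the two criteria; inactive = meets neither criterion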;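 note: higher polarization means more probe DNA bound by delta FosB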
A number is an active result; i = inactive; ? = inconclusive; nt = not tested or not shown. Compounds with a hit are over-represented: about 1.5% of the library has one in this group of screens.

SMILES	CFTR F508del cor	N-glyco inh	PvdQ acylase	RAD52 inh	RAD54 branch	dFosB act-1	dFosB act-2
CSc1nc2ccc3nc(NC(=O)C4COc5ccccc5O4)sc3c2s1 (stereo unspecified)	i	i	i	i	i	70	i
OCCCCCN=c1cc(-c2ccccc2)oc2ccc(Cl)cc12	nt	51	i	nt	nt	21	i
Cc1ccc(NC(=O)Cn2nnc(C(=O)NCCc3ccccc3)c2N)cc1Cl	i	i	i	i	i	19	i
O=C(CSc1ccccc1)Nc1ccc(-c2nc3ccccc3[nH]2)cc1	nt	i	i	nt	nt	i	nt
Cc1ccc(Cn2c(C(C)Nc3nc(-c4ccc(Cl)cc4)cs3)nc3cc(C(=O)NCCCO)ccc32)cc1 (stereo unspecified)	i	i	i	i	i	i	nt
O=C(N[C@H]1CC[C@@H](CC(=O)N2CCCCC2)O[C@@H]1CO)c1ccc2c(c1)OCO2	i	nt	nt	i	i	nt	nt
COc1ccc(C(CNC(=O)c2oc3ccc(Cl)cc3c2C)N2CCCCC2)cc1 (stereo unspecified)	i	i	i	i	i	22.9	i
Cc1ccccc1C(=O)Nc1nnc(CC(=O)N/N=C/c2ccncc2)s1	i	i	i	i	i	38	i
Cc1ccc(C(=O)NCC(=O)Nc2ccc(C)c(S(=O)(=O)Nc3ccc(Cl)cc3)c2)s1	i	i	i	i	nt	36	i
CCCN(C)C[C@H]1OCCCC[C@@H](C)Oc2ccc(NS(=O)(=O)c3cccs3)cc2C(=O)N([C@@H](C)CO)C[C@@H]1C	i	nt	nt	i	i	nt	nt
COc1ccc(/C=C(\C#N)C(=O)OCC(=O)NCc2ccccc2OC)cc1	i	i	i	i	nt	31	i
C[C@@H]1CN([C@@H](C)CO)C(=O)c2cc(NS(=O)(=O)c3cccs3)ccc2O[C@@H](C)CCCCO[C@@H]1CN(C)C(=O)CCC(F)(F)F	i	nt	nt	nt	i	nt	nt
NC1=NC[C@@H](Cc2ccc(O)cc2)N1CCc1cc(C(F)(F)F)cc(C(F)(F)F)c1	i	i	i	i	i	22	i
CCOc1ccc(-n2c(=O)c3sccc3n(CC(=O)NC3CCCCC3)c2=O)cc1	i	i	i	i	i	?	nt
Cc1ccc(S(=O)(=O)N(C)C[C@H]2OCCCC[C@H](C)Oc3ccc(NC(=O)c4ccccc4)cc3C(=O)N([C@H](C)CO)C[C@H]2C)cc1	i	nt	nt	i	i	nt	nt
COc1cc(/C=C2/SC(=S)N(Cc3ccccc3)C2=O)cc(Cl)c1O	8.1	i	i	i	i	i	nt
COc1ccccc1C(=O)Nc1ccc(-c2nnn(CC(=O)NCc3ccco3)n2)cc1	i	i	i	i	nt	42	i
COCC(=O)Nc1ccc2c(c1)OC[C@@H](C)N(C(=O)C1CCCC1)C[C@H](C)[C@H](OC)CN(C)C2=O	i	nt	nt	nt	i	nt	nt
COC(=O)c1cc(OC)c(OC)cc1NC(=O)c1cc(OC)cc(OC)c1	i	i	i	i	nt	23	i
COc1ccccc1C(=O)Nc1nc2cc3c(cc2s1)OCO3	i	i	i	i	i	i	nt
O=Cc1ccc(-n2cncn2)cc1	i	i	i	i	nt	i	nt
O=C(CSCc1nc2c(nnn2Cc2ccc(F)cc2)c(=O)[nH]1)Nc1c(Cl)cc(Cl)cc1Cl	i	i	i	i	nt	29.1	i
O=C(Nc1ccccc1N1CCCC1)c1cccc(-c2cc3ccccc3oc2=O)c1	nt	i	i	nt	i	i	nt
